Measurements as given in PubChem BioAssay (NCI).
The panel holds about 83,000 compounds, 20% with a hit somewhere; the sample as a whole holds those more often.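 Step 1: grow cells in 96-well plates. Step 2: add test compound at a single concentration. Step 3: incubate 48 h. Step 4: record percent growth.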 A number with no mark means an inactive call. Active and inactive are the calls of the source. How the source made its calls: active means growth percent below 10; inactive means the rest.

Legend:
Assay in all cases: NCI-60 one-dose screen, 48 h (100 = growth as untreated, 0 = no growth, -100 = all killed)
Conditions in all cases: 10 µM unless noted
HCT-15 colon = test system: HCT-15 colon
HT29 colon = test system: HT29 colon
SNB-75 CNS = test system: SNB-75 CNS
SNB-19 CNS = test system: SNB-19 CNS
U251 CNS = test system: U251 CNS
PC-3 prostate = test system: PC-3 prostate
SK-MEL-5 melanoma = test system: SK-MEL-5 melanoma
UACC-62 melanoma = test system: UACC-62 melanoma
LOX IMVI melanoma = test system: LOX IMVI melanoma
SK-MEL-28 melanoma = test system: SK-MEL-28 melanoma
SK-MEL-2 melanoma = test system: SK-MEL-2 melanoma
EKVX NSCLC = test system: EKVX NSCLC
SN12C renal = test system: SN12C renal
UO-31 renal = test system: UO-31 renal
TK-10 renal = test system: TK-10 renal
ACHN renal = test system: ACHN renal
CAKI-1 renal = test system: CAKI-1 renal
A498 renal = test system: A498 renal
CCRF-CEM leukemia = test system: CCRF-CEM leukemia
MOLT-4 leukemia = test system: MOLT-4 leukemia

| Structure (SMILES) | growth (HCT-15 colon) | growth (HT29 colon) | growth (SNB-75 CNS) | growth (SNB-19 CNS) | growth (U251 CNS) | growth (PC-3 prostate) | growth (SK-MEL-5 melanoma) | growth (UACC-62 melanoma) | growth (LOX IMVI melanoma) | growth (SK-MEL-28 melanoma) | growth (SK-MEL-2 melanoma) | growth (EKVX NSCLC) | growth (SN12C renal) | growth (UO-31 renal) | growth (TK-10 renal) | growth (ACHN renal) | growth (CAKI-1 renal) | growth (A498 renal) | growth (CCRF-CEM leukemia) | growth (MOLT-4 leukemia) |
| --- | --- | --- | --- | --- | --- | --- | --- | --- | --- | --- | --- | --- | --- | --- | --- | --- | --- | --- | --- | --- |
| CCCCNC1=C(OCC)C(=O)c2ccccc2C1=O | 94.3% | 123% | 96.1% | 100% | 99.7% | 94.4% | 91.9% | 97.5% | 68.8% | 114% | 104% | 104% | 97.2% | 91.5% | 145% | 105% | 110% | 37.4% | 100% | 108% |
| CCOC(=O)N1CCN(S(=O)(=O)c2oc(-c3ccc(Cl)cc3)nc2C#N)CC1 | -8.32% (active) | 79.3% | 87.9% | 98.3% | 95.9% | 93% | 97.4% | 98.8% | 10.8% | 105% | 83.8% | 101% | 92.6% | 81.5% | -27% (active) | 76.1% | 101% | 126% | 1.71% (active) | 5.33% (active) |
| O=C(NCc1ccccc1O)c1cccc2ccccc12 | 68.9% | 107% | 66.5% | 69.3% | 81.6% | 52.5% | 60.1% | 37.9% | 79.6% | 71.5% | 86.4% | 82.1% | 64.9% | 51.5% | 98.5% | 72.4% | 91.9% | 56% | 101% | 79% |
| N=C(N)c1ccc(-c2ccc(-c3ccc(Cl)cc3Cl)s2)cc1F | -75.7% (active) | -29.4% (active) | 20.7% | -34.3% (active) | -52.1% (active) | -14.1% (active) | 50.8% | -54% (active) | -89.9% (active) | 83.7% | 55.8% | 32.4% | -27.9% (active) | -90.5% (active) | 91.5% | -100% (active) | -82.8% (active) | 83.7% | -26.1% (active) | -47.2% (active) |
| Fc1ccc(COc2ccc(Nc3ncnc4sc5c(c34)CCCC5)cc2)cc1 | 92.6% | 77.8% | 113% | 100% | 90.8% | 72.2% | 95.5% | 72.1% | 99.5% | 91.5% | 84.4% | 94.3% | 81.1% | 78.5% | 84% | 95.2% | 99.6% | 86.2% | 97.6% | 87.4% |
| Cc1ccc(N=Nc2c(N)nn(-c3ccccc3)c2N)cc1 | 21% | 11.7% | 32.6% | 46.7% | 28.2% | 56.7% | -18.6% (active) | 31.5% | 47.1% | 56.8% | 41.2% | 29.9% | 45.4% | 45.1% | 43.6% | 47.6% | -2.05% (active) | 49.9% | 8.89% (active) | 23.5% |
| Nc1n[nH]c2ccc([C@@H]3Nc4cc5[nH]ncc5cc4[C@H]4C5CCC(C5)[C@@H]34)cc12 (stereo not given in full) | 13.7% | 6.61% (active) | -9.87% (active) | 20.4% | 19% | 25.1% | 9.55% (active) | 33.8% | 25.4% | 60.1% | 65.2% | 35.2% | 36.4% | 40.2% | 62.4% | 32.1% | 34.5% | -15.7% (active) | 11.2% | 22.5% |
| c1ccc(CNc2ccc3nc(CCC4CCCCC4)[nH]c3c2)cc1 | 26.8% | 13.8% | 84.9% | 80.4% | 63.6% | 62.5% | 43.2% | 59.6% | 79.4% | 80% | 82.8% | 75.7% | 62.8% | 37.5% | 84.2% | 87% | 66.7% | 42.7% | 59.2% | 51.2% |
| N#Cc1c(NC(=O)c2cccs2)[n+]([O-])c2ccc(Cl)cc2[n+]1[O-] | 111% | 107% | 91.7% | 103% | 99% | 96% | 37.7% | 82.2% | 94.8% | 106% | 59.3% | 98.7% | 99.8% | 98.6% | 118% | 99.5% | 73% | 41.4% | 95.9% | 97.3% |
| CC[C@H](Nc1nc(N)nc(C)c1C#N)c1nc2cccc(NCCCCCC(=O)NO)c2c(=O)n1-c1ccccc1 | 78.7% | 79.2% | 5.55% (active) | 71% | 61.3% | 45.1% | 49.7% | 15.7% | 66.5% | 45.8% | 76.1% | 75% | 46.3% | 30.1% | 33.2% | 51.9% | 35.9% | -29.5% (active) | 43.3% | 30.7% |
| C=NNc1ccccc1 | 87.4% | 108% | 90.9% | 93.8% | 88.1% | 63.8% | 98.8% | 50.2% | 62.8% | 117% | 123% | 92.8% | 89.6% | 71% | 127% | 78% | 84.1% | 77.1% | 71.5% | 105% |
| CC(C)c1ccc(NC(=O)Nc2ccc(NC(=O)c3ccccc3N)cc2)cc1 | 50.7% | 26.5% | 26.3% | 55.5% | 35.6% | 47.6% | 24.3% | 3% (active) | 20.9% | 39.9% | 45.3% | 48.2% | 91.6% | 20.5% | 65.5% | 29.6% | 70.7% | 49.6% | 29% | 19.2% |
| CCN(CC)CCOc1ccc(Nc2ncc3cc(-c4ccc(O)cc4)c(=O)n(C)c3n2)cc1 | 19.7% | 14.8% | 27.7% | 62.4% | 53.9% | -49.3% (active) | 92.9% | 93.3% | -11.7% (active) | 55.7% | 97.7% | 74% | 39.9% | 10.5% | 81.2% | 26% | 26.4% | 69.4% | -8.41% (active) | 5.99% (active) |
| C#CCn1cnc2c(Nc3cccc(NC(=O)CCl)c3)ncnc21 | 23.4% | 26.9% | 33.2% | 58.7% | 19.1% | 28.6% | 31.4% | 19.7% | 24% | 39.5% | 46% | 45.3% | 31.2% | 46.7% | 76.9% | 23.4% | 29.9% | 78.7% | 4.81% (active) | 4.44% (active) |
| O=C(NCc1ccc2c(c1)OCO2)NCC1CCCC(CNC(=O)NCc2ccc3c(c2)OCO3)C1 (stereo not given) | 99.2% | 110% | 97.3% | 87.7% | 103% | 102% | 102% | 95.8% | 97.9% | 114% | 109% | 106% | 102% | 95.7% | 101% | 105% | 89.6% | 95.3% | 85.1% | 92.9% |
| CC[C@H](CC[C@@H](C)[C@H]1CC[C@H]2[C@@H]3CC[C@@H]4CC(=O)/C(=C\c5ccncc5)C[C@]4(C)[C@H]3CC[C@]12C)C(C)C | 102% | 103% | 99.4% | 99.2% | 96.3% | 92.6% | 100% | 94.5% | 95.7% | 107% | 105% | 99.6% | 102% | 90.4% | 107% | 111% | 93.8% | 83% | 107% | 104% |
